In ChEMBL document CHEMBL1201862, “PubChem BioAssay data set” (2004) one finds GI50 data, which are given here for ten substances.

Screen size: about 52,000 sequences; about 3,900 (7.5%) were called active. Cut-off read from the data, not from the text of the source: active = GI50 up to about 1.1 µM and inactive = higher. Only a sample is shown. Potency and affinity values are given separately.

The test system of the assay is RXF 393.
A word on the GI50: it is the concentration that inhibits growth by half. Higher therefore signals lower sensitivity of the cells. Turning to “[Bis(aminomethyl)tetramethylenesilane]tetrachloropaltinum(IV), CHEMBL2146189”, the GI50 came to 25.4 µM.
Substance “[Bis(aminomethyl)pentamethylenesilane]tetrachloropaltinum(IV), CHEMBL2146204” displayed a 50% growth inhibitory concentration (GI50) of 7.35 µM.
Under “[Bis(aminomethyl)dimethylsilane]tetrachloroplatinum(IV), CHEMBL2146190” stands 3.59 µM; under “[Bis(aminomethyl)dimethylsilane]dichloroplatinum (II), CHEMBL2146201”, 34.2 µM.
For the substance “[Bis(aminomethyl)pentamethylenesilane]dichloropaltinum(II), CHEMBL2146202”, it took 2.92 µM to inhibit growth by half (GI50).
The figure for “cis-Bis[[(trimethylsilyl)methyl]amino]tetrachloroplatinum(IV), CHEMBL2146191” is 2.72 µM; for “[Bis(aminomethyl)tetramethylenesilane]dichloropaltinum(II), CHEMBL2146205” it is 12.6 µM; for “[Bis(aminomethyl)diethylsilane]tetrachloroplatinum(IV), CHEMBL2146203” it is 17.4 µM.
Under CISPLATIN, CHEMBL11359 stands 3.33 µM; under “mu-(1,7-nanodiamine-N,N')bis-(cis-aminedichloroplatimum (II)), CHEMBL2146215”, 15.4 µM.
